Values without a mark were called inactive. Results filed as inconclusive are left out. A call without a number means that no potency is given here. Activity calls are given as the source filed them. The call rests on the fitted dose curve; in most records, active means well fitted curve in the direction sought with a large enough effect in the repeat runs; inconclusive means weak or mixed curves; inactive means no such curve, though single readings can be large; an effect the other way counts as inactive or inconclusive.
Experiments:
[1] = A CellTox Green Cytotoxicity Assay to monitor cytotoxicity in HepG2 cells - 16 hour (AID 1224876); further: nearly all actives have a fitted effect of over 45% in size
Outline: (§1)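 Continuous culture of HepG2 cells with a membrane-impermeant DNA dye; rising fluorescence marks dead cells. Compound exposure lasted up to 40 h at 37 C, with reads every 8 h from 0 h.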

[2] = qHTS RealTime-Glo MT Cell Viability Assay in HepG2 cells - 32 hour (AID 1224877); further: nearly all actives have a fitted effect of over 55% in size
Outline: (§2)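 Luminescence read-out: viable HepG2 cells reduce a prosubstrate to a NanoLuc substrate, giving a signal proportional to live cell number. Reads taken at 0, 8, 16, 24, 32 and 40 h of compound exposure at 37 C.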

[3] = A CellTox Green Cytotoxicity Assay to monitor cytotoxicity in HepG2 cells - 24 hour (AID 1224878); further: nearly all actives have a fitted effect of over 45% in size
Outline: as §1

[4] = A CellTox Green Cytotoxicity Assay to monitor cytotoxicity in HepG2 cells - 40 hour (AID 1224879); further: nearly all actives have a fitted effect of over 40% in size
Outline: as §1

[5] = qHTS RealTime-Glo MT Cell Viability Assay in HEK293 cells - 0 hour (AID 1224880); further: top concentration of the series differs between compounds; nearly all actives have a fitted effect of over 45% in size
Outline: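 qHTS format; HEK293 cells with NanoLuc/prosubstrate reagent, 37 C/5% CO2 for 5 h pre-dosing; compounds 23 nL in DMSO; luminescence at each time point reflects viable cells.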

[6] = A CellTox Green Cytotoxicity Assay to monitor cytotoxicity in HepG2 cells - 0 hour (AID 1224882); further: nearly all actives have a fitted effect of over 35% in size
Outline: as §1

[7] = A CellTox Green Cytotoxicity Assay to monitor cytotoxicity in HepG2 cells - 32 hour (AID 1224883); further: nearly all actives have a fitted effect of over 50% in size
Outline: as §1

[8] = A CellTox Green Cytotoxicity Assay to monitor cytotoxicity in HEK293 cells - 8 hour (AID 1224884); further: nearly all actives have a fitted effect of over 35% in size
Outline: (§3)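 Each value comes from one timepoint of a single continuous run in which HEK293 cells with CellTox Green were exposed to compound for up to 40 h at 37 C, dye fluorescence rising with cell death.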

[9] = A CellTox Green Cytotoxicity Assay to monitor cytotoxicity in HEK293 cells - 32 hour (AID 1224881); further: nearly all actives have a fitted effect of over 40% in size; further: potency means the concentration at half of the fitted maximal effect
Outline: as §3

[10] = qHTS RealTime-Glo MT Cell Viability Assay in HepG2 cells - 16 hour (AID 1224885); further: nearly all actives have a fitted effect of over 50% in size
Outline: as §2

Row | SMILES | Potency [1] | outcome [2] | Potency [3] | Potency [4] | Potency [5] | Potency [6] | Potency [7] | Potency [8] | Potency [9] | outcome [10]
1 | c1ccc(B(c2ccccc2)c2ccccc2)cc1 | inactive | inactive | inactive | inactive | inactive | inactive | inactive | inactive | – | –
2 | CC(C)CCOC(=O)c1ccccc1 | inactive | inactive | inactive | inactive | inactive | – | – | inactive | inactive | inactive
3 | Cc1ccc(C)c([N+](=O)[O-])c1 | inactive | inactive | inactive | inactive | inactive | inactive | inactive | inactive | – | inactive
4 | CCC(C)OC(C)CC (centres undefined) | inactive | inactive | inactive | inactive | inactive | – | inactive | inactive | inactive | inactive
5 | Fc1ccccc1 | inactive | inactive | inactive | inactive | inactive | inactive | inactive | inactive | – | inactive
6 | CC(O)CC(C)O (centres undefined) | inactive | inactive | inactive | inactive | inactive | inactive | inactive | inactive | – | inactive
7 | O=C=NCC1CCCC(CN=C=O)C1 (centres undefined) | inactive | inactive | inactive | inactive | inactive | – | inactive | inactive | inactive | inactive
8 | CN1CCOC(c2ccccc2)c2ccccc2C1 (centres undefined) | inactive | inactive | inactive | inactive | inactive | – | inactive | inactive | inactive | inactive
9 | C[C@@H](O)C(=O)O | inactive | inactive | inactive | inactive | inactive | inactive | inactive | inactive | – | –
10 | CCNC(=O)NCc1cccc(Cl)c1 | inactive | inactive | inactive | inactive | inactive | inactive | inactive | inactive | – | inactive
11 | O=C1OCCO1 | inactive | inactive | inactive | inactive | inactive | – | inactive | inactive | 366 nM (active) | inactive
12 | O=C(O)CNC(=O)CNC(=O)CNC(=O)CSC(=O)c1ccccc1 | inactive | inactive | inactive | inactive | inactive | inactive | inactive | inactive | – | inactive
13 | CCN(CC)CCN | inactive | inactive | inactive | inactive | inactive | inactive | – | inactive | – | inactive
14 | CCCC(=O)Nc1ccc(OCC(O)CNC(C)C)c(C(C)=O)c1 (centres undefined) | inactive | inactive | inactive | inactive | inactive | – | inactive | inactive | inactive | inactive
15 | CC(C)NC(=O)c1ccc(C=O)cc1 | inactive | inactive | inactive | inactive | inactive | – | – | inactive | inactive | inactive
16 | CC(C)C1OCCN1CCOC(=O)NCCCCCCNC(=O)OCCN1CCOC1C(C)C (centres undefined) | inactive | inactive | inactive | inactive | inactive | – | – | inactive | inactive | inactive
17 | CN(C)CCN(C)CCO | inactive | inactive | inactive | inactive | inactive | inactive | inactive | inactive | – | inactive
18 | CC1CCc2c(N3CCC(O)CC3)c(F)cc3c(=O)c(C(=O)O)cn1c23 (centres undefined) | inactive | inactive | inactive | inactive | inactive | inactive | inactive | inactive | – | inactive
19 | OC1(c2ccc(Cl)cc2)CCNCC1 | inactive | inactive | inactive | inactive | inactive | – | inactive | inactive | inactive | inactive
20 | CC(S)C(C)S (centres undefined) | inactive | inactive | inactive | inactive | inactive | inactive | inactive | inactive | – | inactive
21 | CCC(=O)c1c(O)cc(O)cc1O | inactive | inactive | inactive | inactive | inactive | inactive | inactive | inactive | – | inactive
22 | CC(CO)(CO)CO | inactive | inactive | inactive | inactive | inactive | – | inactive | inactive | inactive | inactive
23 | CCCCSCCCC | inactive | inactive | inactive | inactive | inactive | inactive | inactive | inactive | – | inactive
24 | COCCc1ccccn1 | inactive | inactive | – | inactive | inactive | inactive | inactive | inactive | inactive | inactive
25 | CO[Si](CCCn1c(=O)n(CCC[Si](OC)(OC)OC)c(=O)n(CCC[Si](OC)(OC)OC)c1=O)(OC)OC | inactive | inactive | – | inactive | inactive | inactive | inactive | inactive | inactive | inactive
